Source: PubChem BioAssay
The source made the active and inactive calls.

Each compound was assayed against Homeobox protein Hox-A13 (Mus musculus) (UniProt Q62424) (assay: inhibitors of HoxA13-DNA binding, primary screen, biochemical, fluorescence polarization, labeled oligonucleotide (AID 1185)). Conditions: 15 min, higher = more signal, called active from +8 up or from −8 down.
Sequence of Homeobox protein Hox-A13 (Mus musculus) (Q62424 whole entry, looked up): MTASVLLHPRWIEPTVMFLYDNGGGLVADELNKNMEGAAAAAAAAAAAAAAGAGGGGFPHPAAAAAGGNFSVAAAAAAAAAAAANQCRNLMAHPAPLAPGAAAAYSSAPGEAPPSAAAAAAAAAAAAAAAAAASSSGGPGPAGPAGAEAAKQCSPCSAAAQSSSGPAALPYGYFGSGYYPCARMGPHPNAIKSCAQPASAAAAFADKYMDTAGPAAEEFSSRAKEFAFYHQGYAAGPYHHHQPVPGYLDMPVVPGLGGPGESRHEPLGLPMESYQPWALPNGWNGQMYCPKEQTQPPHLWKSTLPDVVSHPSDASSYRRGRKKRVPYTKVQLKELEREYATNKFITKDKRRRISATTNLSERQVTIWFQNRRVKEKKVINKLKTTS

z-score, inactive:
CC(C)CON=C1C[C@@H](O)[C@@H](O)[C@@H]2[C@@H]3C(=O)N(C(C)(C)C)C(=O)[C@@H]3CC[C@H]12 -0.219
O=C(NN=C1C[C@@H](O)[C@@H](O)[C@@H]2[C@@H]3C(=O)N(Cc4ccccc4)C(=O)[C@@H]3CC[C@@H]12)OCc1ccccc1 0.236
CCc1cc2c(nc1CC)CCN(CCC(C)=NO[C@@H](C)c1cn([C@H](CO)Cc3ccccc3)nn1)C2 -6.65
CC[C@@H](c1ccccc1)n1c(=O)n2n(c1=O)[C@H]1[C@H](O)[C@@H]3O[C@@H]3C(=O)[C@H]1CC2 -1.59
CCOC(=O)[C@H](CC(C)C)NC(=O)CCC1CC(OC(=O)NCc2cccc3ccccc23)CC2(CCCC(COC(=O)NCCC(C)C)O2)O1 (stereo partly drawn) -6.1
COC(=O)[C@@H]1CC[C@@H](C)[C@H](c2ccc(Br)cc2)N1 -1.98
C#CCCCON=C1C[C@@H](O)[C@@H](O)[C@@H]2[C@@H]3C(=O)N(C(C)(C)C)C(=O)[C@@H]3CC[C@@H]12 -3.44
Cc1cc2c(nc1C)CCCCN2CC(C)ON=C[C@@H](C)[C@H](OCc1ccccc1)C(C)C (stereo partly drawn) -3.66
CC(C)=NOC[C@@H](C)[C@H](OCc1ccccc1)C(C)C 1.47
CCOC(=O)[C@H](Cc1ccccc1)NC(=O)CCC1CC(OC(=O)NCCc2ccc(F)cc2)CC2(CCCC(COC(=O)NCCCN3CCCC3=O)O2)O1 (stereo partly drawn) -2.25
O=C1CCCC(C2=CCCCC2=O)C1 (stereo not drawn) -1.63
CCOC(=O)[C@H](Cc1ccccc1)NC(=O)CCC1CC(OC(=O)NCc2ccc3c(c2)OCO3)CC2(CCCC(COC(=O)NCCC(C)C)O2)O1 (stereo partly drawn) -6.91
O=C1[C@H]2[C@H]3[C@H](O)[C@H](O)CC(=NOCc4ccccc4)[C@@H]3CC[C@H]2C(=O)N1Cc1ccc2c(c1)OCO2 -3.53
